Among the test systems are SR leukemia; RPMI-8226 leukemia; OVCAR-8 ovarian; OVCAR-5 ovarian; OVCAR-4 ovarian; SK-OV-3 ovarian; IGROV1 ovarian; OVCAR-3 ovarian; HS 578T breast; NCI/ADR-RES ovarian; T-47D breast; BT-549 breast; MDA-MB-435 melanoma; SW-620 colon; MCF7 breast; HCT-116 colon; HCC-2998 colon; KM12 colon.
Holding throughout (assay): NCI-60 one-dose screen, 48 h (100 = growth as untreated, 0 = no growth, -100 = all killed)
Conditions in all cases: 10 µM unless noted

For nine compounds, growth results are on record in PubChem BioAssay (NCI).

Compounds without any hit were thinned out: in the full panel of roughly 83,000, 20% have a hit.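 Compound tested at a single concentration for 48 hours in 96-well plates; a percent growth value below 10 was scored as active.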 A number with no mark means an inactive call. Active and inactive are the calls of the source.

`COc1cc(C=Nc2oc(-c3ccccc3)c(-c3ccccc3)c2C#N)cc(CN2CCCC2)c1O`: the growth with SR leukemia is 80.9%; in the assay with RPMI-8226 leukemia, 100%; in the assay with OVCAR-8 ovarian, 107%; with OVCAR-5 ovarian, 102%; with OVCAR-4 ovarian, 95.5%; in the assay on SK-OV-3 ovarian, 111%. Also, the growth is 92% in the assay on IGROV1 ovarian; 105% in the assay with OVCAR-3 ovarian; 90.2% in the assay on HS 578T breast; 104% with NCI/ADR-RES ovarian; 85.7% in the assay on T-47D breast; 109% in the assay with BT-549 breast. Besides, the growth with MDA-MB-435 melanoma is 104%; in the assay with SW-620 colon it was 95.9%; with MCF7 breast, 96.4%; in the assay with HCT-116 colon, 95.4%; in the assay with HCC-2998 colon it was 111%; in the assay on KM12 colon, 102%.
As to `CS(=O)(=O)Nc1cc(-c2ccc3ncnc(Nc4ccc5c(cnn5Cc5ccncc5)c4)c3c2)cnc1Cl`, the growth in the assay with SR leukemia is 44.6%; in the assay with RPMI-8226 leukemia, 64.3%; in the assay with OVCAR-8 ovarian, 82.5%; in the assay on OVCAR-5 ovarian, 59%; with OVCAR-4 ovarian it was 84.8%; in the assay on SK-OV-3 ovarian it was 54.9%. The growth was 0.593% (active) in the assay on IGROV1 ovarian; 37% in the assay with OVCAR-3 ovarian; -6.14% (active) in the assay with HS 578T breast; 88.2% in the assay with NCI/ADR-RES ovarian; 2.48% (active) in the assay with T-47D breast; 16.1% in the assay on BT-549 breast. The growth with MDA-MB-435 melanoma is 63.2%; in the assay with SW-620 colon, 68.6%; with MCF7 breast it was 31.3%; in the assay on HCT-116 colon it was 75.2%; with HCC-2998 colon, 73.7%; with KM12 colon it was 93.4%.
For `COc1ccc(/C=N/Nc2c3ccccc3nc3ccccc23)cc1`, the growth was 95.6% with SR leukemia; 83.8% in the assay with RPMI-8226 leukemia; 97% in the assay on OVCAR-8 ovarian; 111% in the assay with OVCAR-5 ovarian; 81.7% in the assay with OVCAR-4 ovarian; 90.8% in the assay on SK-OV-3 ovarian. In addition, the growth in the assay with IGROV1 ovarian was 88.2%; in the assay on OVCAR-3 ovarian, 91.7%; in the assay with HS 578T breast, 93.1%; with NCI/ADR-RES ovarian it was 102%; with T-47D breast it was 87.5%; in the assay on BT-549 breast, 92.2%. Also, the growth with MDA-MB-435 melanoma was 97%; with SW-620 colon it was 97.7%; with MCF7 breast, 81.9%; with HCT-116 colon, 97.4%; in the assay on HCC-2998 colon it was 105%; in the assay on KM12 colon, 91.4%.
Consider `N#CSc1c[nH]c2ccc(/C=C/C(=O)/C=C(O)/C=C/c3ccc4[nH]cc(SC#N)c4c3)cc12`, for which the growth in the assay with SR leukemia was 2.57% (active); with RPMI-8226 leukemia it was 3.93% (active); with OVCAR-8 ovarian, 9.71% (active); with OVCAR-5 ovarian, 67.4%; in the assay with OVCAR-4 ovarian, 18.6%; with SK-OV-3 ovarian, 100%. The growth was 3.73% (active) with IGROV1 ovarian; 18.3% in the assay with OVCAR-3 ovarian; 51.7% in the assay with HS 578T breast; 46.4% with NCI/ADR-RES ovarian; 19.4% with T-47D breast; 15.7% in the assay on BT-549 breast. Moreover, the growth in the assay on MDA-MB-435 melanoma is -2.07% (active); in the assay with SW-620 colon it was 9.56% (active); in the assay with MCF7 breast it was 10.5%; in the assay on HCT-116 colon, 9.39% (active); with HCC-2998 colon, 46.3%; with KM12 colon it was 24.9%.
On to `Cc1cccc(-c2nc(C(C)C)sc2-c2ccnc(NCCCNS(=O)(=O)c3ccc(Cl)cc3)c2)c1`, for which the growth was 54.6% in the assay with SR leukemia; 69.2% in the assay on RPMI-8226 leukemia; 81.4% in the assay on OVCAR-8 ovarian; 95.3% in the assay with OVCAR-5 ovarian; 82.8% in the assay with OVCAR-4 ovarian; 72.9% with SK-OV-3 ovarian. Besides, the growth in the assay on IGROV1 ovarian was 70.5%; in the assay on OVCAR-3 ovarian, 76.8%; in the assay with HS 578T breast, 82%; with NCI/ADR-RES ovarian it was 58.9%; with T-47D breast, 52.5%; with BT-549 breast it was 74.8%. For the same compound, the growth in the assay with MDA-MB-435 melanoma was 80%; with SW-620 colon, 56.6%; in the assay with MCF7 breast, 53.8%; with HCT-116 colon, 54.4%; with HCC-2998 colon it was 75.2%; in the assay with KM12 colon it was 58.1%.
Consider `Cc1ccc(C2CC(c3cccc(Nc4ccncc4)c3)=Nc3c(N)nc(N)nc3N2)cc1` (configuration not stated), for which the growth with SR leukemia is -4.18% (active); in the assay on RPMI-8226 leukemia, 44.9%; in the assay with OVCAR-8 ovarian, 38%; with OVCAR-5 ovarian it was 95.5%; in the assay on OVCAR-4 ovarian it was 81.2%; in the assay on SK-OV-3 ovarian, 97.9%. Further, the growth with IGROV1 ovarian is 42.4%; with OVCAR-3 ovarian it was 82.1%; with HS 578T breast, 80%; in the assay on NCI/ADR-RES ovarian, 101%; in the assay on T-47D breast, 89%; in the assay on BT-549 breast, 114%. The growth in the assay on MDA-MB-435 melanoma is 21.7%; with SW-620 colon, 30.4%; in the assay on MCF7 breast, 37.7%; in the assay on HCT-116 colon it was 22.3%; in the assay with HCC-2998 colon it was 62.4%; with KM12 colon, 51.7%.
Consider `COc1ccc(C2[C@@H](Cl)C(=O)N2c2cc(OC)c(OC)c(OC)c2)cc1Cl` (some centres not stated), for which the growth in the assay on SR leukemia was 5.49% (active); with RPMI-8226 leukemia, 9.34% (active); with OVCAR-8 ovarian, 9.75% (active); in the assay with OVCAR-5 ovarian it was 64.4%; with OVCAR-4 ovarian it was 56%; in the assay on SK-OV-3 ovarian it was -0.0611% (active). Moreover, the growth in the assay on IGROV1 ovarian is 33.5%; with OVCAR-3 ovarian, -2.62% (active); in the assay with HS 578T breast, 31%; in the assay with NCI/ADR-RES ovarian it was 18%; with T-47D breast, 43.3%; with BT-549 breast, -19.1% (active). The growth with MDA-MB-435 melanoma is -20.7% (active); in the assay with SW-620 colon, 21.9%; in the assay with MCF7 breast, 14.4%; in the assay with HCT-116 colon, -9.69% (active); in the assay on HCC-2998 colon, 22.8%; in the assay with KM12 colon it was 16.3%.
For the compound `Cc1c2cnccc2c(C)c2c1c1cc(CO)ccc1n2C`, the growth was 8.41% (active) in the assay with SR leukemia; -20.5% (active) in the assay on RPMI-8226 leukemia; -13.8% (active) with OVCAR-8 ovarian; -27.5% (active) in the assay with OVCAR-5 ovarian; -56.2% (active) with OVCAR-4 ovarian; -43.1% (active) in the assay on SK-OV-3 ovarian. Moreover, the growth in the assay on IGROV1 ovarian was -36.4% (active); with OVCAR-3 ovarian, -33.7% (active); in the assay on HS 578T breast, -13.1% (active); in the assay on NCI/ADR-RES ovarian, -24.6% (active); with T-47D breast, -21.2% (active); in the assay with BT-549 breast it was -61.6% (active). Also, the growth in the assay with MDA-MB-435 melanoma was -81.2% (active); in the assay with SW-620 colon it was 2.39% (active); with MCF7 breast, -13.9% (active); in the assay on HCT-116 colon, -7.64% (active); in the assay with HCC-2998 colon, -65.4% (active); with KM12 colon, 1.94% (active).
`O=C1O[C@@H](c2ccccc2Cl)[C@@H]2c3cc4c(cc3CCN12)OCO4`: the growth is 100% with SR leukemia; 94.4% in the assay on RPMI-8226 leukemia; 98.7% with OVCAR-8 ovarian; 113% in the assay with OVCAR-5 ovarian; 104% in the assay on OVCAR-4 ovarian; 119% in the assay with SK-OV-3 ovarian. Further, the growth was 94% in the assay on IGROV1 ovarian; 100% in the assay with OVCAR-3 ovarian; 101% with HS 578T breast; 104% with NCI/ADR-RES ovarian; 69.9% with T-47D breast; 101% in the assay with BT-549 breast. For the same compound, the growth was 105% in the assay on MDA-MB-435 melanoma; 97.2% in the assay on SW-620 colon; 103% in the assay on MCF7 breast; 94.9% with HCT-116 colon; 106% in the assay with HCC-2998 colon; 97.8% with KM12 colon.
